Data from PubChem BioAssay (NCATS).
Records with an inconclusive call do not appear. The source made the active and inactive calls. Calls come from the whole dose curve; as a rule, active = well fitted cell-killing curve with a large enough effect; inconclusive = small, poorly fitted or top-dose-only effect, or effect the other way; inactive = flat fitted curve, though single readings scatter. Where a SMILES comes first, the peptide text is derived from it. The star is where a group is joined. AMC = Cc1cc(=O)oc2cc(N*)ccc12; Cbz = O=C(OCc1ccccc1)*

Columns and labels:
Assay in all cases: Primary qHTS to identify gynecologic anti-cancer compounds using libraries of approved drugs and bioactive compounds (AID 1345084); note: nearly all actives have a fitted effect of over 55% in size
Settings in all cases: Gynecologic cancer cell panel viability, ATPlite luminescence, 48 h; series mostly up to 57.5 µM
OV90 = test system: OV90
Procedure, shortened: (§1)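 Five-concentration response, 48 h; readout is ATP-driven luciferase luminescence.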

PA-1 = test system: PA-1
Procedure, shortened: as §1

SKOV3 = test system: SKOV3
Procedure, shortened: as §1

Tov-21-G = test system: Tov-21-G
Procedure, shortened: as §1

Tov112D = test system: Tov112D
Procedure, shortened: as §1
% is set by controls: 0 for no effect and ±100 for the full control effect.

Cc1ccc(-c2c(-c3nn(C)c4ncnc(N5CC[C@H](N6CCCCC6)C5)c34)cnn2C)cc1
inactive: Potency (OV90) | Potency (PA-1) | Potency (SKOV3) | Potency (Tov-21-G) | Potency (Tov112D)

CC(=O)OC1C(O)C(C)(O)C(/C=C/C(=O)O)C2(C)CCCC(C)(C)C12 (stereo not given)
inactive: Potency (OV90) | Potency (PA-1) | Potency (SKOV3) | Potency (Tov-21-G) | Potency (Tov112D)

CC1(C)C=Cc2c(ccc3c2[N+]([O-])=C2C3(O)CC34NC(=O)C5(CCCN5C3=O)CC4C2(C)C)O1 (stereo not given)
inactive: Potency (OV90) | Potency (PA-1) | Potency (SKOV3) | Potency (Tov-21-G) | Potency (Tov112D)

C[C@@H]1O[C@@H](O[C@H]2[C@H](O[C@H]3[C@H](O[C@H]4CC[C@@]5(C)C(CC[C@]6(C)C5CC=C5[C@@H]7CC(C)(C)C[C@@H](O)[C@]7(C)CC[C@]56C)[C@@]4(C)CO)O[C@H](C(=O)O)[C@@H](O)[C@@H]3O)O[C@H](C(=O)O)[C@H](O)[C@@H]2O)[C@H](O)[C@H](O)[C@H]1O (stereo not given in full)
inactive: activity change, negative = cytotoxicity (OV90) 2.01% [at 11.6 µM] | activity change, negative = cytotoxicity (PA-1) 0.484% [at 11.6 µM] | activity change, negative = cytotoxicity (SKOV3) 10.8% [at 11.6 µM] | activity change, negative = cytotoxicity (Tov-21-G) 13.2% [at 11.6 µM] | activity change, negative = cytotoxicity (Tov112D) 5.35% [at 11.6 µM]

O=C1OC(c2ccc(O)cc2)C(O)=C1Cc1ccccc1 (stereo not given)
inactive: Potency (OV90) | Potency (PA-1) | Potency (SKOV3) | Potency (Tov-21-G) | Potency (Tov112D)

CC(C)(O)C1CC=C(C(=O)OC[C@H]2O[C@@H](OC(=O)C3=CCC(C(C)(C)O)CC3)[C@H](O)[C@@H](O)[C@@H]2O)CC1 (stereo not given in full)
inactive: Potency (OV90) | Potency (PA-1) | Potency (SKOV3) | Potency (Tov-21-G) | Potency (Tov112D)

CC(O)C/C=C/C=C/C(=O)OC1C=C2COC(=O)C2(O)C2(C)CCCC(C)(C)C12 (stereo not given)
inactive: Potency (OV90) | Potency (PA-1) | Potency (SKOV3) | Potency (Tov-21-G) | Potency (Tov112D)

COc1ccc(NC(=O)c2ccc(-c3ccc(C(N)=O)cc3C)cc2)cc1N1CCN(C)CC1
inactive: Potency (OV90) | Potency (PA-1) | Potency (SKOV3) | Potency (Tov-21-G) | Potency (Tov112D)

O=C(O)c1cc(C(F)(F)F)ccc1N1CC[C@H](OCc2ccccn2)C1
inactive: Potency (OV90) | Potency (PA-1) | Potency (SKOV3) | Potency (Tov-21-G) | Potency (Tov112D)

Cc1cc(=O)oc2cc(NC(=O)[C@H](CCC(=O)O)NC(=O)[C@H](CC(C)C)NC(=O)[C@H](CC(C)C)NC(=O)OCc3ccccc3)ccc12 (Cbz-Leu-Leu-Glu-{AMC})
inactive: Potency (OV90) | Potency (PA-1) | Potency (SKOV3) | Potency (Tov-21-G) | Potency (Tov112D)

O=C(O)C(Cc1ccccc1)NC(=O)C1CCCN1 (stereo not drawn) (H-Pro-Phe-OH; configuration not given here)
inactive: Potency (OV90) | Potency (PA-1) | Potency (SKOV3) | Potency (Tov-21-G) | Potency (Tov112D)

C=C1CC2C(C)(CCC(=O)O)C(C(C)(C)O)CCC2(C)C2(C(=O)OC)C(=O)C(C)(O)C(=O)C12C (stereo not given)
inactive: Potency (OV90) | Potency (PA-1) | Potency (SKOV3) | Potency (Tov-21-G) | Potency (Tov112D)

CC1=CC(=O)CC(C)(C)C1/C=C/C(C)OC1OC(COC2OCC(O)C(O)C2O)C(O)C(O)C1O (stereo not given)
inactive: Potency (OV90) | Potency (PA-1) | Potency (SKOV3) | Potency (Tov-21-G) | Potency (Tov112D)

O=C(O)[C@H]1Cc2ccccc2CN1
inactive: activity change, negative = cytotoxicity (OV90) 0.2% [at 6.55 µM] | activity change, negative = cytotoxicity (PA-1) 3.48% [at 6.55 µM] | activity change, negative = cytotoxicity (SKOV3) 14.2% [at 6.55 µM] | activity change, negative = cytotoxicity (Tov-21-G) 4.78% [at 6.55 µM] | activity change, negative = cytotoxicity (Tov112D) 19.2% [at 6.55 µM]

COC(=O)c1ccccc1O[C@@H]1O[C@H](CO[C@@H]2OC[C@@H](O)[C@H](O)[C@H]2O)[C@@H](O)[C@H](O)[C@H]1O
inactive: Potency (OV90) | Potency (PA-1) | Potency (SKOV3) | Potency (Tov-21-G) | Potency (Tov112D)

CC1=C2C(=O)C=C(CO)C2C2OC(=O)C(CS(=O)(=O)O)C2C(OC(=O)Cc2ccc(O)cc2)C1 (stereo not given)
inactive: Potency (OV90) | Potency (PA-1) | Potency (SKOV3) | Potency (Tov-21-G) | Potency (Tov112D)

COc1cccc(CN(C(=O)CC(C)(C)C)C2CC(C(=O)N3CCNCC3)N(Cc3ccc4c(c3)OCO4)C2)c1 (stereo not given)
inactive: Potency (OV90) | Potency (PA-1) | Potency (SKOV3) | Potency (Tov-21-G) | Potency (Tov112D)

C/C=C(\C)C(=O)OC1CC2C(CC=C3CC(OC4CC(OC)C(OC5CC(OC)C(OC6CC(OC)C(OC7CC(OC)C(OC8CC(OC)C(OC9OC(CO)C(O)C(O)C9O)C(C)O8)C(C)O7)C(C)O6)C(C)O5)C(C)O4)CCC32C)C2(O)CCC(C(C)=O)C12C (stereo not given)
inactive: activity change, negative = cytotoxicity (OV90) -1.21% [at 6.55 µM] | activity change, negative = cytotoxicity (PA-1) -0.231% [at 6.55 µM] | activity change, negative = cytotoxicity (SKOV3) -2.08% [at 6.55 µM] | activity change, negative = cytotoxicity (Tov-21-G) 2.5% [at 6.55 µM] | activity change, negative = cytotoxicity (Tov112D) -1.72% [at 6.55 µM]

C=C1CC[C@@H]2C(C)(C)CCC[C@@]2(C)[C@@H]1CC/C(=C/C(=O)OC)COC(C)=O
inactive: Potency (OV90) | Potency (PA-1) | Potency (SKOV3) | Potency (Tov-21-G) | Potency (Tov112D)

CC1=CC(=O)[C@]2(O[C@@H]3O[C@@H](C)[C@H](O)[C@@H](O)[C@H]3O)C=CO[C@@H](O[C@@H]3O[C@H](CO)[C@@H](O)[C@H](O)[C@H]3O)[C@H]12
inactive: Potency (OV90) | Potency (PA-1) | Potency (SKOV3) | Potency (Tov-21-G) | Potency (Tov112D)

CC1(C)[C@H]2C[C@H](C/C=C\CCCC(=O)O)[C@@H](NC(=O)c3csc4ccc(O)cc34)[C@@H]1C2
inactive: Potency (OV90) | Potency (PA-1) | Potency (SKOV3) | Potency (Tov-21-G) | Potency (Tov112D)

Cc1cn(C[C@H](N)C(=O)O)c(=O)n(Cc2ccsc2C(=O)O)c1=O
inactive: Potency (OV90) | Potency (PA-1) | Potency (SKOV3) | Potency (Tov-21-G) | Potency (Tov112D)
